# Assay outcomes: PubChem, National Center for Advancing Translational Sciences (NCATS)
# An excerpt weighted towards active compounds, which were near 2.8% of everything screened.
# Pol iota inh = inhibitors of human DNA polymerase iota; 390,000 compounds, 1% hits; Pol iota fluorescent replication assay, 10 min; Potency, µM (titrated, usually from 115 µM), without a hit: at the highest dose activity, negative = inhibition, actives largely listed as inhibitors; Q9UNA4; also: potency is read from the fitted curve at half-maximal effect
#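 Fluorescent replication assay read twice, at 0 min and 10 min after adding 50 nM (final) substrate. Enzyme (10 nM) and compounds were first incubated 15 min at room temperature; enzyme-free buffer wells were negative controls.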
# Pol eta inh-1 = DNA polymerase eta (human) inhibition. Q9Y253. 390,000 compounds, 1.2% hits. Potency, µM (top dose mostly 114 µM), for inactives: top-dose activity change, negative = inhibition, most hits filed as inhibitors. recombinant Pol eta, fluorescent DNA replication assay; also: potency is read from the fitted curve at half-maximal effect; % is scaled to controls: 0 for no effect and ±100 for the full control effect
# Target sequence (Q9Y253 whole entry, looked up): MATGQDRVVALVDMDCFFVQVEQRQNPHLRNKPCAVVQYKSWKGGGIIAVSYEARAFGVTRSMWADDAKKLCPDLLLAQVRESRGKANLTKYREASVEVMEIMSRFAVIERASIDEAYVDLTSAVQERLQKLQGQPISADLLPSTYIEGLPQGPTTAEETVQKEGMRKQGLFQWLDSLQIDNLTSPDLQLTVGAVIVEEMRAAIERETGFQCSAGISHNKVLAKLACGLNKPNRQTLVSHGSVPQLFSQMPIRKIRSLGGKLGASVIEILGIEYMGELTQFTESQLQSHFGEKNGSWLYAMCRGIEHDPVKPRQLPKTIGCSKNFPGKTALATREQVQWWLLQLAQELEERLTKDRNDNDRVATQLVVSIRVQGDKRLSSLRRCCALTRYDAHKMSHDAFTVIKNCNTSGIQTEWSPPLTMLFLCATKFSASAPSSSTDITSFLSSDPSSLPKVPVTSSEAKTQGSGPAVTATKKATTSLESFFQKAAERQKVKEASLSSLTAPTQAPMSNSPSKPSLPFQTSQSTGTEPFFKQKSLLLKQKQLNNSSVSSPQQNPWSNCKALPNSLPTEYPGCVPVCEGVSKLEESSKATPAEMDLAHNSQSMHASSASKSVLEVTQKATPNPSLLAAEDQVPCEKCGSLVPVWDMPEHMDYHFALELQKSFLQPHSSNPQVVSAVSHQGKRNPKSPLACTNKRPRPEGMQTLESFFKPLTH
#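 Pol eta (10 nM) was preincubated with compounds for 15 min at room temperature, after which fluorescent replication substrate (50 nM final) was added to start the reaction. Fluorescence was read kinetically at 0 and 10 min.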
# WRN helicase inh = blocks human WRN helicase; WRN helicase unwinding, fluorescent forked duplex, kinetic; Potency, µM (top dose mostly 114 µM), inactives show at the top dose activity change, negative = inhibition, most hits filed as inhibitors; 360,000 compounds, 0.46% hits; AID 651768; also: potency is read from the fitted curve at half-maximal effect; % is scaled to controls: 0 for no effect and ±100 for the full control effect; nearly all actives have a fitted effect of over 55% in size
#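 Primary qHTS, 1536-well format. 20 nM WRN + compound, 15 min RT; start with 100 nM forked fluorophore/quencher duplex, 2 mM ATP (final); kinetic read ex 525/em 598 nm.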
# PI5P4K alpha inh = PI5P4K alpha (human) kinase inhibition. P48426. PI5P4Kalpha enzyme, ADP-Glo luminescence, 60 min; active compounds read low. max response, %. 330,000 compounds, 1.2% hits. AID 652105; active = max response of -50% or lower; inconclusive = between -30% and -50%; inactive = -30% or higher; also: value at the top dose of about 77 µM; % is scaled to controls: 0 for no effect and ±100 for the full control effect
#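 ADP-Glo luminescence end-point read after a 60 min room-temperature kinase reaction of PI5P4Kalpha plus substrate, initiated with ATP at 5 microM final. Buffer: 0.038 M HEPES pH 7.4, EGTA, 0.1% CHAPS, 5% DMSO.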
# Pol kappa inh-1 = DNA polymerase kappa (human) inhibition. purified Pol kappa, fluorescent DNA synthesis assay, 10 min. Q9UBT6. Potency, µM (titrated, usually from 107 µM), for inactives: at the top dose activity, negative = inhibition, usual class: inhibitors. 400,000 compounds, 0.53% hits; also: potency is read from the fitted curve at half-maximal effect; % is scaled to controls: 0 for no effect and ±100 for the full control effect
#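 Kinetic fluorescence readout at 0 and 10 min followed reaction start with substrate at 50 nM final. Beforehand, enzyme (10 nM Pol kappa) stood 15 min with compound at room temperature; buffer-only wells were negative controls.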
# POLB inh = DNA polymerase beta (human) inhibition. 340,000 compounds, 1.3% hits. AID 485314. Pol beta primer extension/strand displacement, fluorescence kinetic. P06746. Potency, µM (titrated, usually from 114 µM), inactives show at the highest dose activity change, negative = inhibition, actives largely listed as inhibitors; also: potency is read from the fitted curve at half-maximal effect; % is scaled to controls: 0 for no effect and ±100 for the full control effect
#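 Pol beta (10 nM) was preincubated with compound for 15 min at room temperature. The reaction was then started with 50 nM substrate and read immediately and after a further 10 min at room temperature.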
# TbPGK inh = TbPGK inhibition, hit validation; shares compounds with Pol kappa inh-1; Potency, µM (top dose mostly 57.5 µM), without a hit: at the top dose activity change, negative = inhibition, most hits filed as inhibitors; TbPGK coupled GAPDH assay, Kinase-Glo luminescence; 500 compounds, 79% hits; also: potency is read from the fitted curve at half-maximal effect; % is scaled to controls: 0 for no effect and ±100 for the full control effect; nearly all actives have a fitted effect of over 65% in size
# POLI cherry-pick = Human Pol iota inhibitor confirmatory assay; shares compounds with Pol kappa inh-1; Pol iota primer extension, TAMRA/BHQ fluorescence; Potency, µM, actives largely listed as inhibitors; 1,500 compounds, 77% hits; AID 720496; also: potency is read from the fitted curve at half-maximal effect
# GALK confirm = confirmation of human galactokinase (GALK) inhibitors; shares compounds with Pol eta inh-1; purified GALK, Kinase-Glo ATP depletion luminescence; Potency, µM (doses to about 115 µM), inactives show top-dose activity, negative = inhibition, hits mostly inhibitors; 150 compounds, 70% hits; AID 2015
# GALK redox cs = counter-screen for GALK inhibitors: redox cycling H2O2 generation | AID 2035 | Potency, µM (series often up to 115 µM), for the others: top-dose activity change, negative = H2O2 signal, actives largely listed as inhibitors | shares compounds with Pol eta inh-1 | Phenol red-HRP H2O2 redox cycling, absorbance 600 nm | 150 compounds, 40% hits
# HEK293 viability = reduces HEK-293 cell viability in GALK counter-screen. HEK-293 viability, ATP luminescence (CellTiter-Glo), 24/48 h. 170 compounds, 10% hits. AID 2547. Potency, µM (top dose mostly 46.1 µM), for inactives: top-dose activity change, negative = cytotoxicity, hits mostly inhibitors. shares compounds with Pol eta inh-1; also: potency is read from the fitted curve at half-maximal effect; % is scaled to controls: 0 for no effect and ±100 for the full control effect
# Pol kappa inh-2 = confirmation of human DNA polymerase kappa inhibitors; shares compounds with Pol eta inh-1; purified Pol-kappa, fluorescent strand-displacement substrate; Potency, µM, usual class: inhibitors; 920 compounds, 76% hits; AID 720501; also: potency is read from the fitted curve at half-maximal effect
# Pol eta inh-2 = confirmation of human DNA polymerase eta inhibitors | shares compounds with Pol eta inh-1 | Pol eta primer extension, TAMRA/BHQ fluorescence, 10 min | Potency, µM, usual class: inhibitors | 2,600 compounds, 64% hits; also: potency is read from the fitted curve at half-maximal effect
# * marks the source's active call; other numbers are inactive results; ? = inconclusive; nt = no result shown; [ ] = another dose, or the depositor's remark. Unless noted, calls follow the shape of the dose curve; as a rule, active = well fitted curve in the direction sought with a large enough effect; inconclusive = small, poorly fitted or top-dose-only effect, or another doubt; inactive = no such curve, though single readings can be large; an effect the other way counts as inactive or inconclusive.
SMILES,Pol iota inh,Pol eta inh-1,WRN helicase inh,PI5P4K alpha inh,Pol kappa inh-1,POLB inh,POLI cherry-pick,Pol eta inh-2,others
O=S(=O)(N/N=C\c1ccccc1O)c1ccc(Cl)cc1,-10.7%,1.2%,1.0%,4.1,-4.0%,-0.8%,nt,nt,
CCc1noc(C)c1C(=O)Nc1cc(S(=O)(=O)N2CCOCC2)ccc1N1CCN(CC)CC1,19.0%,-2.1%,4.3%,8.4,-1.5%,nt,nt,nt,
Cc1cc(C(=O)O)ccc1-c1ccc(/C=C2\NC(=O)N(Cc3ccc(F)cc3)C2=O)o1,?,7.08µM*,?,-23.7,28.2µM*,?,16.8*,16.9*,
COc1ccc(C(=O)O/N=C(/C)c2cccs2)cc1,2.6%,-9.7%,-13.3%,-51.3*,-3.2%,13.5%,nt,nt,TbPGK inh=5.8µM*
O=C(O)c1cc(-c2ccc(/C=C3\NC(=O)N(c4ccccc4)C3=O)o2)ccc1Cl,?,3.98µM*,?,?,44.7µM*,22.4µM*,33.6*,15.1*,
Cc1ccc(NC(=O)CN2C(=O)N/C(=C\c3cccn3-c3cccc(C(=O)O)c3)C2=O)cc1,14.1µM*,3.55µM*,28.2µM*,-75.5*,44.7µM*,3.98µM*,18.9*,26.9*,TbPGK inh=14.6µM*;Pol kappa inh-2=42.3*
O=C(O)c1ccc(COc2ccc3ccccc3c2/C=C2/NC(=O)N(Cc3ccc(F)cc3)C2=O)cc1,-3.8%,31.6µM*,79.4µM*,5.2,?,22.4µM*,?,?,Pol kappa inh-2=37.7*
COc1ccc(N(Cc2cccs2)C(=O)Nc2cccc(Cl)c2)cc1,?,-13.9%,nt,nt,-7.3%,?,nt,nt,
COCCNC(=O)/C(C#N)=C/c1ccc(O)cc1,20.5%,-4.1%,-8.6%,?,3.9%,1.1%,nt,nt,TbPGK inh=16.3µM*
Cc1ccc(NC(=O)CN2C(=O)N/C(=C\c3cccn3-c3ccc(C(=O)NC#N)cc3)C2=O)cc1,nt,nt,nt,nt,nt,nt,37.7*,42.6*,
Cc1cc(C)n2nc(C(=O)N/N=C/c3c4ccccc4cc4ccccc34)nc2n1,-1.2%,?,?,-11.5,-15.8%,?,67*,?,
COc1ccc2nc(NC(=O)c3ccoc3C)sc2c1,-9.7%[58.9 µM],5.3%,7.5%,nt,-10.0%,-0.7%,nt,nt,TbPGK inh=10.3µM*
Oc1ccc(/C=N/Nc2ccnc3cc(Cl)ccc23)cc1O,?,?,?,?,0.0%,?,nt,nt,
Cc1cccc(NC(=O)c2ccc3nccnc3c2)c1C,23.0%,-5.2%,-3.6%,-1.4,-17.1%,-11.0%,nt,nt,
COc1ccccc1-c1nnc(SCC(=O)Nc2cccnc2Cl)n1C,28.4%,-11.3%,5.0%,-0.3,-5.7%,nt,nt,nt,
O=C(O)c1ccc(-n2cccc2/C=C2/NC(=O)N(c3cccc(Cl)c3)C2=O)cc1,2µM*,3.55µM*,?,-78.8*,15.8µM*,2.24µM*,3.36*,9.53*,TbPGK inh=5.8µM*
COc1cccc(-c2c(C#N)c(N)nc3c2c(C)nn3-c2ccccc2)c1O,-23.2%,-9.0%,-16.4%,2.7,-14.2%[60.1 µM],18.9%,nt,nt,
O=C1Nc2ccccc2Oc2cc([N+](=O)[O-])cc(Oc3ccccc3)c21,?,?,?,-23.6,-39.2%,?,nt,nt,
O=C(c1cccnc1)N1CCN(c2ccc3ccccc3n2)CC1,-8.6%,-2.9%,-5.1%,-1.3,-9.0%,28.7%,nt,nt,
COc1ccc(-c2csc(NC(=O)c3ccccc3NS(=O)(=O)c3ccc(F)c(F)c3)n2)cc1,?,?,?,-23.2,?,?,?,?,GALK confirm=37.5µM*;GALK redox cs=4.9%;HEK293 viability=3.97µM*;Pol kappa inh-2=?
Cc1ccc(NC(=O)CN2C(=O)N/C(=C\c3cccn3-c3cccc(-c4nn[nH]n4)c3)C2=O)cc1,nt,nt,nt,nt,nt,nt,26.7*,75.7*,Pol kappa inh-2=21.2*
C=C(C)C(=O)Nc1ccc(OC(F)(F)C(F)F)c(NC(=O)C(=C)C)c1,4.1%,17.8µM*,?,6.8,?,31.6µM*,nt,nt,TbPGK inh=6.51µM*
Cc1cccc(NS(=O)(=O)c2ccc(C)c(C(=O)NCc3ccccn3)c2)c1,38.6%,-13.5%,1.7%,0.7,-10.5%,nt,nt,nt,
O=S(=O)(c1ccc(Br)cc1)c1nc(-c2cccs2)oc1SCc1ccccc1F,8.0%,-14.6%,nt,nt,0.8%,-2.2%,nt,nt,
O=C(c1cc(Br)c(Br)s1)N1CCc2ccccc2C1,-24.2%,-1.9%,-0.2%,7.1,-3.8%,nt,nt,nt,
Cc1ccc(N/N=C/c2ccc3c(c2)OCCO3)cc1Cl,7.9%,-14.8%,-21.1%[57.1 µM],1.8,2.1%,3.4%,nt,nt,
COC(=O)c1cc(S(=O)(=O)NCC2CCN(Cc3cccc(Cl)c3)CC2)c[nH]1,22.8%,-15.1%,-10.4%,-0.7,-7.4%,16.1%,nt,nt,
CSc1ccc(-c2nnn(CC(=O)Nc3sc4c(c3C#N)CCC(C(C)(C)C)C4)n2)cc1 (stereo unspecified),14.6%,-5.0%,nt,nt,4.7%,28.7%,nt,nt,
